# Among all 200,000 compounds or so, about 18,000 (9%) were called active. No stated cut-off is given here; in the data, active means inhibition above about 50%; inactive means the rest. The full list was thinned out, with actives kept by preference.
# Test: Leishmania major promastigote growth inhibition, primary screen (AID 1063);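 further: promastigotes grown with compound for 44 hours at 28 °C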
# Details: Leishmania major promastigotes, resazurin fluorescence viability; at 10 µM; active compounds read high
row,SMILES,inhibition
1,O=c1[nH]c(=S)n(C2CC2)c(O)c1/C=N/N1CCOCC1,-5.26% (inactive)
2,Cc1cc(C)cc(NC(=S)NC2CC3CCCC(C2)N3Cc2cccs2)c1 (stereo not given),87.3% (active)
3,COc1ccccc1N=C1SCCCN1C,-5.49% (inactive)
4,CCOC(=O)C(O)(c1ccc(NC(=O)c2ccco2)c(OC)c1)C(F)(F)F (stereo not given),73.8% (active)
5,CSC1=NP(=S)(SC)N(C)c2nc3n(c21)CCC3 (stereo not given),2.74% (inactive)
6,O=C(Cc1ccccc1)N1CCN(C2CCCCCC2)CC1,64.8% (active)
7,CCC(=NCCc1ccccc1)c1c(O)n(C2CCCCC2)c(=O)[nH]c1=O,21% (inactive)
8,Cc1cc(C=C2C(=O)NC(=O)NC2=O)c(C)n1-c1ccncc1,0.48% (inactive)
9,CCN1CCN(c2ccc([N+](=O)[O-])cc2C#N)CC1,3.77% (inactive)
10,c1cncc(CNCCc2c[nH]c3ccccc23)c1,22.7% (inactive)
11,CC(Cc1cccs1)NCc1ccc(Cl)cc1 (stereo not given),37.3% (inactive)
12,COC(=O)COc1cc(C)cc2oc(=O)c3c(c12)CCCC3,-6.35% (inactive)
13,CN1C2C=C(N(C(=O)c3ccc(Cl)cc3)c3ccccc3)CC1CC2 (stereo not given),-6.27% (inactive)
14,CN1CCN(C(=S)SCC(=O)Nc2ccc(Cl)cc2C(=O)c2ccccc2)CC1,8.25% (inactive)
15,CCCn1c(C(=O)c2ccccc2OC)nc2ccccc21,15% (inactive)
16,Cc1ccc(-n2c(-c3ccc([N+](=O)[O-])cc3)nc3ccccc3c2=O)cc1,0.86% (inactive)
17,Cc1nc2ccc(N3CCN(C)CC3)cc2nc1C,3.66% (inactive)
18,OC(Cn1c2ccccc2c2ccccc21)C[n+]1ccccc1 (stereo not given),1.49% (inactive)
19,O=C(CN1CCCC1=O)NCCc1ccccc1,-2.62% (inactive)
20,CC(c1ccccc1)(c1ccccc1)c1ccncc1,19.2% (inactive)
21,CNP1(NC)=Nc2nn(-c3ccccc3)c(N)c2C(c2ccccc2)=N1,-6.36% (inactive)
22,CCNc1nc2[nH]c(=O)c3c(c2s1)OC(N)=C(C#N)C3c1cccs1 (stereo not given),56.6% (active)
23,CCN(N=Nc1nonc1OC)c1nonc1OC,0.16% (inactive)
24,C[N+]12CN3CN(CN(C3)C1)C2,93.8% (active)
25,CC(C)Oc1cccc(C(=O)C2CCCN(C3CCOCC3)C2)c1 (stereo not given),93.2% (active)

row,SMILES,inhibition
1,CCCOC(=O)C1C2c3ccccc3C(c3ccccc32)C1C(=O)O (stereo not given),-5.51% (inactive)
2,CC(C)(C)[C@]1(O)C[C@@H]2OC(=O)C[C@@]23C(=O)O[C@@H]2OC(=O)[C@H](O)[C@]213,-6.51% (inactive)
3,CN(C)C(=O)Oc1ccc(OCc2cccc[n+]2C)cc1,-6.21% (inactive)
4,Nc1ccc(C(=O)N/N=C2/CN3CCC2CC3)cc1,-7.96% (inactive)
5,O=[N+]([O-])c1ccc(C2C3C(c4ccccc4)=NC4(CCCCC4)N32)cc1 (stereo not given),19.8% (inactive)
6,Cc1cccc2c(CCN)c[nH]c12,0.35% (inactive)
7,OC1/C(=C/c2ccc(C(F)(F)F)cc2)N2CCC1CC2 (stereo not given),0.72% (inactive)
8,C=CCN1C(=O)C2(C(C(=O)OCC)=C(N)Oc3c2c(=O)oc2ccccc32)c2ccccc21 (stereo not given),-6.93% (inactive)
9,O=C(Cc1ccccc1[N+](=O)[O-])N1CCN(Cc2ccc3c(c2)OCO3)CC1,48% (inactive)
10,O=c1c2ccccc2nc(-c2ccccc2)n1-c1ccccn1,-4.66% (inactive)
11,CC(C)Nc1nc(Cl)nc(NC(C)C)n1,24.7% (inactive)
12,CN1CCC(N(C)Cc2cccnc2)CC1,-2.3% (inactive)
13,O=C(Nc1cccc2ccccc12)N1CCC2(CC1)OCCO2,0.77% (inactive)
14,CC(C)c1ccc(OCC(=O)N2CCN(C)CC2)c(Br)c1,37.9% (inactive)
15,O=C(CCN1CCCCC1)NCC(=O)Nc1ccc(Br)cc1C(=O)c1ccccc1,91.4% (active)
16,c1cc2c(cc1CCNC1CCCCCC1)OCO2,95.2% (active)
17,CCOCCc1c(O)[nH]c(=S)[nH]c1=O,-2.27% (inactive)
18,COc1ccc(C2N3CC(C)(C)CN23)cc1 (stereo not given),-5.78% (inactive)
19,Cc1ccnc(-n2c(C)cc(/C=C3\C(=O)NC(=S)N(C)C3=O)c2C)c1,70% (active)
20,N[C@@H](Cc1c[nH]c2ccccc12)c1nnc(SCc2c(F)cccc2Cl)o1,-1.59% (inactive)
21,Cc1cccc(N2C(=O)NC(=O)/C(=C\c3cnn(-c4ccccc4)c3)C2=O)c1,-2.18% (inactive)
22,CC[N+]1(C)CCCC(OC(=O)C(O)(c2ccccc2)c2ccccc2)C1 (stereo not given),-2.17% (inactive)
23,CC(=O)N(C1=NCCCS1)c1ccccc1F,-4.7% (inactive)
24,Cc1cccc(-n2c(O)c(C=NC34CN5CN(CN(C5)C3)C4)c(=O)[nH]c2=O)c1,-14.4% (inactive)
25,CCOC(=O)C1(Cc2ccc(Cl)cc2)CCN(C(C)CCn2cccn2)CC1 (stereo not given),80.9% (active)

row,SMILES,inhibition
1,COc1ccccc1N=Nc1c(O)[nH]c(=S)[nH]c1=O,-4.5% (inactive)
2,CN(C)P(=S)(Nc1ccccc1)C(Cl)(Cl)Cl (stereo not given),28.1% (inactive)
3,O=C1NC(=O)N(c2ccc(F)cc2)C(=O)/C1=C/c1ccc2c(c1)CCCN2Cc1ccccc1,7.8% (inactive)
4,C=CCN(CC=C)C(=O)Nc1ccc(OCC)cc1,-9.24% (inactive)
5,Cc1cccc(OP(=O)(Oc2cccc(C)c2)OC(c2ccccc2)C(F)(F)F)c1 (stereo not given),57.8% (active)
6,O=C(CN1CCCCC1)Nc1ccc(Br)cc1C(=O)c1ccccc1Cl,11.2% (inactive)
7,CCOC(=O)c1c(N)n(Cc2ccccc2)c2nc3ccccc3nc12,100% (active)
8,O=C1/C(=C\c2ccc3c(c2)OCO3)N2CCC1CC2,4.04% (inactive)
9,Cc1ccccc1N1C(=O)NC(=O)/C(=C\c2cc(C)n(C)c2C)C1=O,2.98% (inactive)
10,CC(C(=O)Nc1ccc(Cl)cc1Cl)N1CC=C(c2ccccc2)CC1 (stereo not given),-2.71% (inactive)
11,CC(C)(C)c1ccc(OC(=O)N2CCCCC2)cc1,-10.5% (inactive)
12,O=C(COC(=O)c1ccccc1)Nc1ccc(Cl)cc1C(=O)c1ccccc1,-3.5% (inactive)
13,O=C(Cn1c(=O)n(CC2CS2)c2ccccc21)N1CCCCC1 (stereo not given),2.59% (inactive)
14,CCOC(=O)C1(CCc2ccccc2)CCN(Cc2ccco2)CC1,9% (inactive)
15,Cn1c(O)c(C=NCCN2CCNCC2)c(=O)n(C)c1=O,-6.59% (inactive)
16,CC(=NCc1ccc2c(c1)OCO2)c1c(O)[nH]c(=O)[nH]c1=O,-2.64% (inactive)
17,COC(=O)C(O)(c1ccc(NC(=O)c2ccco2)c(OC)c1)C(F)(F)F (stereo not given),-2.15% (inactive)
18,CN(C)C(=O)NC(O)C(Cl)(Cl)Cl (stereo not given),-1.83% (inactive)
19,Cc1ccc(Cn2nnnc2CN2CCC(n3nnc4ccccc43)CC2)cc1,4.28% (inactive)
20,CCOC(=O)C(O)(c1ccc(N=Cc2ccccc2O)c(C)c1)C(F)(F)F (stereo not given),-7.14% (inactive)
21,Cc1nc2ccccn2c1P(=S)(N1CCCCC1)N1CCCCC1,97.4% (active)
22,CN1CCN(C(=O)COc2ccc(C(C)(C)C)cc2Br)CC1,59.9% (active)
23,CN1CCN(Cc2ccc(OC(F)(F)F)cc2)CC1,90.4% (active)
24,COC(=O)C(c1ccccc1)N1CCCCCC1 (stereo not given),-3.28% (inactive)
25,COc1ccc(CN2C(=O)NC(=O)/C(=C\c3ccc(OC)c(OC)c3OC)C2=O)cc1,-6.27% (inactive)
